These results are taken from PubChem BioAssay (NCI).

Some test systems named below: DU-145 prostate; K-562 leukemia; MALME-3M melanoma; MDA-MB-231 breast; RXF 393 renal; SF-268 CNS; SF-295 CNS; SF-539 CNS; UACC-257 melanoma; M14 melanoma.
Assay in all cases: NCI-60 one-dose screen, 48 h (100 = growth as untreated, 0 = no growth, -100 = all killed)
What all share (details): 10 µM unless noted

The structures appear in SMILES notation. Compounds without any hit were thinned out: in the full panel of roughly 83,000, 20% have a hit.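 Single-concentration screen, 48 h exposure, 96-well plates. Endpoint: percent growth. Below 10 = active.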 A number with no mark means an inactive call. The source made the active and inactive calls.

As for `Cn1cc(-c2csc(-c3c[nH]c4ccc(Br)cc34)n2)c2cnccc21`, the growth in the experiment on DU-145 prostate is -91.7% (active); with K-562 leukemia it was -53.8% (active); in the experiment on MALME-3M melanoma it was -88.7% (active); in the experiment with MDA-MB-231 breast it was -81.4% (active); with RXF 393 renal, -94.9% (active); in the experiment with SF-268 CNS it was -75.5% (active). Further, the growth is -86.6% (active) with SF-295 CNS, -96.4% (active) in the experiment with SF-539 CNS, -50.2% (active) in the experiment with UACC-257 melanoma and -81.7% (active) in the experiment with M14 melanoma.

Regarding `COc1ccc(C2=Nc3c/c(=C\c4c(O)[nH]c5ccc(Cl)cc45)ccc3=N2)cc1`, the growth in the experiment on DU-145 prostate was 73.2%; with K-562 leukemia it was 19.4%; in the experiment on MALME-3M melanoma, 40.8%; in the experiment with MDA-MB-231 breast, 42.7%; in the experiment on RXF 393 renal, -27.2% (active); in the experiment on SF-268 CNS, 53.4%. In addition, the growth with SF-295 CNS was 29.6%; in the experiment on SF-539 CNS, 59.9%; with UACC-257 melanoma, 54%; in the experiment with M14 melanoma it was 27.6%.

As to `S=C1CCSC(=S)N1CCCN1C(=S)CCSC1=S`, the growth in the experiment on DU-145 prostate was 73.3%; in the experiment with K-562 leukemia it was 29.4%; with MALME-3M melanoma, 74.2%; in the experiment on MDA-MB-231 breast, 75.3%; with RXF 393 renal it was 57.9%; in the experiment with SF-268 CNS it was 87.2%. Besides, the growth in the experiment with SF-295 CNS was 105%; with SF-539 CNS it was 71.6%; in the experiment with UACC-257 melanoma it was 89%; in the experiment with M14 melanoma, 83.1%.

Consider `COc1ccc(Cc2cc(-c3ccccc3)nn(Cc3ccccc3)c2=O)cc1OC`, for which the growth in the experiment with DU-145 prostate was 73.8%; in the experiment with K-562 leukemia it was 22.2%; with MALME-3M melanoma, 23.4%; in the experiment on MDA-MB-231 breast it was 43.6%; in the experiment with RXF 393 renal, 42.4%; with SF-268 CNS, 57%. Further, the growth in the experiment with SF-295 CNS is 28.8%; in the experiment on SF-539 CNS, 63.4%; in the experiment on UACC-257 melanoma, 34.4%; in the experiment on M14 melanoma, 38%.

Take `O=C1Nc2ccccc2/C1=C\c1nc(-c2ccccc2F)n2ccccc12`: the growth was -26.7% (active) in the experiment on DU-145 prostate; 74.1% with K-562 leukemia; 34.4% in the experiment with MALME-3M melanoma; 8.66% (active) in the experiment with MDA-MB-231 breast; -42.7% (active) with RXF 393 renal; 24.7% in the experiment with SF-268 CNS. Also, the growth with SF-295 CNS was 38.1%; with SF-539 CNS, -1.95% (active); with UACC-257 melanoma it was 45.7%; in the experiment with M14 melanoma, 53.4%.

Consider `O=C1Nc2ccccc2[C@]12CC(c1ccccc1)=NN2`, for which the growth with DU-145 prostate was 74.5%; in the experiment on K-562 leukemia, 21.8%; with MALME-3M melanoma, 37.2%; with MDA-MB-231 breast, 53.4%; in the experiment with RXF 393 renal, 73.3%; with SF-268 CNS, 47.5%. The growth in the experiment on SF-295 CNS was 45.6%; in the experiment on SF-539 CNS it was 28.4%; with UACC-257 melanoma it was 67.8%; with M14 melanoma, 25.8%.

For the compound `O=[N+]([O-])c1ccc(S(=O)(=O)N2CCN(C3=NS(=O)(=O)c4ccccc4N3c3ccccc3)CC2)cc1`, the growth is 117% in the experiment with DU-145 prostate; 84.9% in the experiment with K-562 leukemia; 106% with MALME-3M melanoma; 99.2% with MDA-MB-231 breast; 91.7% with RXF 393 renal; 101% in the experiment on SF-268 CNS. The growth with SF-295 CNS was 91.2%; with SF-539 CNS, 103%; with UACC-257 melanoma, 101%; with M14 melanoma, 113%.

Consider `O=S(=O)(Nc1cc(Br)c(O)c2ccccc12)c1ccc(F)cc1`, for which the growth in the experiment with DU-145 prostate is 81.2%; in the experiment with K-562 leukemia it was 28.7%; in the experiment with MALME-3M melanoma, 62.2%; in the experiment with MDA-MB-231 breast, 10.7%; with RXF 393 renal it was 102%; in the experiment on SF-268 CNS, 79.4%. For the same compound, the growth in the experiment on SF-295 CNS is 95%; with SF-539 CNS, 85.1%; with UACC-257 melanoma it was 63.4%; in the experiment with M14 melanoma it was 96.7%.

For the compound `CN1C(=O)N(C)C2Nn3c(s/c(=C\c4ccc(C(F)(F)F)cc4)c3=O)=NC21` (stereo not given), the growth in the experiment with DU-145 prostate is 109%; with K-562 leukemia, 93.3%; in the experiment with MALME-3M melanoma, 107%; in the experiment with MDA-MB-231 breast, 91.7%; in the experiment with RXF 393 renal it was 95.7%; in the experiment on SF-268 CNS, 96.9%. In addition, the growth in the experiment with SF-295 CNS was 101%; with SF-539 CNS, 97.3%; with UACC-257 melanoma, 111%; in the experiment on M14 melanoma, 110%.

With `CCOC(=O)c1c2c(n3ccc(C)cc13)C(=O)c1ccccc1C2=O`, the growth was 102% in the experiment on DU-145 prostate; 75.7% with K-562 leukemia; 103% in the experiment with MALME-3M melanoma; 90.2% in the experiment on MDA-MB-231 breast; 95.6% in the experiment on RXF 393 renal; 96.3% in the experiment on SF-268 CNS. The growth is 98.5% in the experiment with SF-295 CNS, 102% in the experiment with SF-539 CNS, 78.2% with UACC-257 melanoma and 84.6% with M14 melanoma.

Regarding `COc1ccc(-c2nn(-c3ccccc3)cc2/C=C2/SC(=S)N(C)C2=O)cc1`, the growth in the experiment on DU-145 prostate is 90.7%; in the experiment on K-562 leukemia it was 56.9%; in the experiment on MALME-3M melanoma, 88.4%; with MDA-MB-231 breast, 63%; in the experiment with RXF 393 renal, 96.5%; in the experiment on SF-268 CNS it was 99.2%. In addition, the growth was 51.4% in the experiment with SF-295 CNS, 70.3% with SF-539 CNS, 29.4% in the experiment on UACC-257 melanoma and 97.3% with M14 melanoma.

Turning to `COCCn1cc(-c2nc(-c3cc4cccnc4n3CCOC)cs2)c2cc(OC)ccc21`, the growth is 72.4% with DU-145 prostate; 0.391% (active) in the experiment on K-562 leukemia; 119% with MALME-3M melanoma; 23.7% in the experiment with MDA-MB-231 breast; 66.3% with RXF 393 renal; 74.2% in the experiment on SF-268 CNS. The growth was 74.2% in the experiment on SF-295 CNS, 62.6% in the experiment on SF-539 CNS, 94.7% in the experiment on UACC-257 melanoma and 69.4% with M14 melanoma.

Turning to `CCCCCCCCCCCCCCCCCCOc1ccccc1CC(=O)OCC[N+]1(C)CCCC1`, the growth in the experiment on DU-145 prostate is 45.4%; in the experiment on K-562 leukemia it was 27%; in the experiment with MALME-3M melanoma, 31%; in the experiment on MDA-MB-231 breast it was 4.95% (active); in the experiment with RXF 393 renal, -26.3% (active); in the experiment on SF-268 CNS, 20.7%. For the same compound, the growth in the experiment with SF-295 CNS is 58%; in the experiment with SF-539 CNS, 40.2%; in the experiment with UACC-257 melanoma, 75.3%; with M14 melanoma, 20.7%.

With `CN1CCN(C(=O)OCc2ccc3c(Cl)cc(Cl)c(O)c3n2)CC1`, the growth is 56.3% with DU-145 prostate; 18.1% in the experiment on K-562 leukemia; 81% in the experiment on MALME-3M melanoma; 90.5% with MDA-MB-231 breast; 71.3% in the experiment on RXF 393 renal; 53.3% with SF-268 CNS. Moreover, the growth in the experiment on SF-295 CNS was 45.3%; with SF-539 CNS it was 66.2%; with UACC-257 melanoma it was 89.3%; in the experiment with M14 melanoma, 55.4%.
